Where “and” joins values, the source holds several entries; their conditions need not be identical. Equal values may be shown once. ± gives the standard deviation of the averaged measurements. The full ranking holds about 1,600 compounds; the median of “normalized growth (OD600, IQM-normalized) in LPM” is about 1, and the lowest 2% start at about 0.014. This is one part of a sample in which the lowest values are shown more often than they occur.
What follows are molecules tested on Salmonella enterica serovar Typhimurium SL1344 (assay: normalized growth (OD600, IQM-normalized) in LPM (fraction of plate interquartile mean); higher = more bacterial growth (less inhibition)). Conditions: LPM pH 5.8; 10 µM; 16 h.
CCN(CC)CCOc1ccc2c(c1)C(=O)c1cc(OCCN(CC)CC)ccc1-2 was tested, and the normalized growth was 1.02 ± 0.083. COC(=O)Nc1nc2cc(Sc3ccccc3)ccc2[nH]1 showed a normalized growth of 0.987 ± 0.024. In the case of Cc1c(NC(C)C)c(=O)n(-c2ccccc2)n1C, the normalized growth is reported as 0.981 ± 0.15. With CS(=O)(=O)c1ccc(C2=C(c3ccccc3)C(=O)OC2)cc1 the normalized growth was 1.07 ± 0.11. Work on O=c1cc[nH]c(=O)[nH]1 yielded a normalized growth of 1.06 ± 0.04. Molecule CC(=O)N(c1onc(C)c1C)S(=O)(=O)c1ccc(N)cc1 has a normalized growth of 1.08 ± 0.046. For OC[C@H]1O[C@@H](O[C@H]2[C@H](O)[C@@H](O)C(O)O[C@@H]2CO)[C@H](O)[C@@H](O)[C@H]1O (stereo partly specified), the normalized growth was 1.14 ± 0.057. Work on CN(C)[C@@H]1C(O)=C(C(=O)NCN2CCCC2)C(=O)[C@@]2(O)C(O)=C3C(=O)c4c(O)cccc4[C@@](C)(O)[C@H]3C[C@@H]12 yielded a normalized growth of 0.854 ± 0.027. With CCC(C)(C)C(=O)O[C@H]1C[C@@H](C)C=C2C=C[C@H](C)[C@H](CC[C@@H]3C[C@@H](O)CC(=O)O3)[C@H]21 the normalized growth was 0.777 ± 0.071. With OC[C@@H](O)[C@@H](O[C@@H]1O[C@H](CO)[C@H](O)[C@H](O)[C@H]1O)[C@H](O)[C@@H](O)CO the normalized growth was 0.98 and 0.904. COCC1=C(C(=O)OC(C)OC(=O)OC(C)C)N2C(=O)[C@@H](NC(=O)/C(=N\OC)c3csc(N)n3)[C@H]2SC1 (stereo partly specified) showed a normalized growth of 1.034 ± 0.0056. For CS(=O)(=O)c1ccc([C@@H](O)[C@@H](CF)NC(=O)C(Cl)Cl)cc1, the normalized growth was 0.0094 ± 0.00019. For O=c1[nH]c(=O)n([C@H]2C[C@H](O)[C@@H](CO)O2)cc1F, the normalized growth was 0.0114 ± 0.00023. Work on CO[C@H]1C[C@@H]2CC[C@@H](C)[C@@](O)(O2)C(=O)C(=O)N2CCCC[C@H]2C(=O)O[C@H]([C@H](C)C[C@@H]2CC[C@@H](O)[C@H](OC)C2)CC(=O)[C@H](C)/C=C(\C)[C@@H](O)[C@@H](OC)C(=O)[C@H](C)C[C@H](C)/C=C/C=C/C=C/1C yielded a normalized growth of 0.964 ± 0.048. For S=C1SCN(Cc2ccccc2)CN1Cc1ccccc1, the normalized growth was 1.11 ± 0.061. In the case of Nc1ccn([C@@H]2O[C@H](CO)[C@@H](O)[C@@H]2O)c(=O)n1, the normalized growth is reported as 1.01 ± 0.067. Molecule CN1CCN(c2c(F)cc3c(=O)c(C(=O)O)cn4c3c2SCC4)CC1 has a normalized growth of 0.02519 ± 0.00023. CC(=O)N[C@@H]([C@@H](O)[C@H](O)[C@H](O)CO)[C@@H](O)CC(=O)C(=O)O showed a normalized growth of 1 ± 0.065. Work on C#C[C@]1(O)CC[C@H]2[C@@H]3[C@H](C)CC4=C(CCC(=O)C4)[C@H]3CC[C@@]21C yielded a normalized growth of 0.987 ± 0.048. Work on N#Cc1ccc2c(c1)N(CCCN1CCC(O)CC1)c1ccccc1S2 yielded a normalized growth of 1.09 ± 0.035. C[C@]12CCC(=O)C=C1[C@@H]1C[C@@H]1[C@H]1[C@@H]3[C@@H]4C[C@@H]4[C@@]4(CCC(=O)O4)[C@@]3(C)CC[C@@H]12 showed a normalized growth of 1.07 ± 0.069. For O=c1[nH]cnc2c1ncn2[C@@H]1O[C@H](CO)[C@@H](O)[C@H]1O, the normalized growth was 1.13 ± 0.034. C#C[C@]1(O)CC[C@H]2[C@@H]3CCc4cc(OC5CCCC5)ccc4[C@H]3CC[C@@]21C gave a normalized growth of 0.954 ± 0.1. CCC/C=C\C=C/C(=O)N[C@@H](CC(N)=O)C(=O)NC(CC(N)=O)C(=O)N[C@@H](C(=O)N[C@H](CCCN)C(=O)N[C@@H](C(=O)N[C@@H](C(=O)N[C@@H](C(=O)N[C@H](C(=O)N[C@@H](Cc1ccccc1)C(=O)N[C@H](CCCN)C(=O)NC(C(=O)N[C@H](C(=O)NC(C(=O)NCC(=O)N[C@@H](CC(C)C)C(=O)N[C@H](C)C(=O)NC(C(=O)O)C1CCC(O)C(Cl)C1)C1CCC(O)CC1)[C@H](C)O)C1CCC(O)CC1)[C@H](C)O)C1CCC(O)CC1)C1CCC(O)CC1)[C@H](C)O)C1CCC(O)CC1 (stereo partly specified) [RAMOPLANIN [A2 shown; 2mM]] showed a normalized growth of 1.31 ± 0.07. C[C@H]1c2cccc(O)c2C(=O)C2=C(O)[C@]3(O)C(=O)C(C(N)=O)=C(O)[C@@H](N(C)C)[C@@H]3[C@@H](O)[C@@H]21 gave a normalized growth of 0.0125 ± 0.00056. For CCn1cc(C(=O)O)c(=O)c2cc(F)c(N3CCN(C)CC3)cc21, the normalized growth was 0.0116 ± 0.00051. COc1c(N2C[C@@H]3CCCN[C@@H]3C2)c(F)cc2c(=O)c(C(=O)O)cn(C3CC3)c12 gave a normalized growth of 0.0131 ± 0.0045. In the case of CO/N=C(\C(=O)N[C@@H]1C(=O)N2C(C(=O)O)=C(C[N+]3(C)CCCC3)CS[C@H]12)c1csc(N)n1, the normalized growth is reported as 0.0232 ± 0.0056. O=C(O)C1=C(CSc2nnnn2CS(=O)(=O)O)CS[C@@H]2[C@H](NC(=O)[C@H](O)c3ccccc3)C(=O)N12 showed a normalized growth of 1.01 ± 0.024. For COc1ccc2cc1Oc1ccc(cc1)C[C@H]1c3c(cc4c(c3Oc3cc5c(cc3OC)CCN(C)[C@@H]5C2)OCO4)CCN1C, the normalized growth was 0.938 ± 0.024. CC(=O)Oc1cc2c(s1)CCN(C(C(=O)C1CC1)c1ccccc1F)C2 (stereo unspecified) gave a normalized growth of 1.08 ± 0.1. For NC1CCN(c2c(F)cc3c(=O)c(C(=O)O)cn(C4CC4)c3c2Cl)C1 (stereo unspecified), the normalized growth was 0.0132 ± 0.00024. Molecule CCCCC(CC)COC(=O)C(C#N)=C(c1ccccc1)c1ccccc1 (stereo unspecified) has a normalized growth of 0.82 ± 0.0086. CO[C@H]1/C=C/O[C@@]2(C)Oc3c(C)c(O)c4c(O)c(c(/C=N/N5CCN(C)CC5)c(O)c4c3C2=O)NC(=O)/C(C)=C\C=C\[C@H](C)[C@H](O)[C@@H](C)[C@@H](O)[C@@H](C)[C@H](OC(C)=O)[C@@H]1C gave a normalized growth of 0.0102 ± 0.00021. Work on CN(Cc1cnc2nc(N)nc(N)c2n1)c1ccc(C(=O)NC(CCC(=O)O)C(=O)O)cc1 (racemic) yielded a normalized growth of 0.665 ± 0.054. Molecule CN(C)[C@@H]1C(O)=C(C(N)=O)C(=O)[C@@]2(O)C(O)=C3C(=O)c4c(O)ccc(Cl)c4[C@@H](O)[C@H]3C[C@@H]12 has a normalized growth of 0.00865 ± 0.00039. Molecule O=C(O)c1cn(-c2ccc(F)cc2)c2cc(N3CCNCC3)c(F)cc2c1=O has a normalized growth of 0.0341 ± 0.0073. Work on C[C@H]1O[C@@H](n2cc(F)c(=O)[nH]c2=O)[C@H](O)[C@@H]1O yielded a normalized growth of 0.412 ± 0.11. CC(=O)NCCCCCC(=O)O showed a normalized growth of 1.11 ± 0.034. CCN(CC)CCNC(=O)COc1ccc(OC)cc1 was tested, and the normalized growth was 0.869 ± 0.0096. In the case of CC(=O)OC1CC2CCC1(C)C2(C)C (stereo unspecified), the normalized growth is reported as 1.21 ± 0.048. For CCC(=O)c1c(O)cc(O)cc1O, the normalized growth was 1.09 ± 0.016. CCCCCCCCCCCCCCCC[N+](C)(C)C gave a normalized growth of 0.982 ± 0.038. With O=C1c2c(O)cccc2C([C@@H]2O[C@H](CO)[C@@H](O)[C@H](O)[C@H]2O)c2cc(CO)cc(O)c21 (stereo partly specified) the normalized growth was 1 ± 0.043. CC(C)CCCC(C)N (stereo unspecified) gave a normalized growth of 1.05 ± 0.09. With COc1ccc(CN(CCN(C)C)c2ncccn2)cc1 the normalized growth was 1.11 ± 0.038.

From the supplement of paper PMC6331611
